Experiment [1] in a line: NCI Yeast Anticancer Drug Screen. Data for the rad50 strain (AID 155).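 Also: 0% = growth of vehicle-only cultures of the same strain.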 The following applies: S. cerevisiae rad50 strain growth inhibition, hits give high values. In a few lines:
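DNA repair mutant yeast, compound exposure, growth read-out; inhibition is taken relative to vehicle.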

Experiment [2] in a line: NCI Yeast Anticancer Drug Screen. Data for the mec2-1 strain (AID 157). As to conditions: S. cerevisiae mec2-1 strain, hits give high values. The gist of the method:
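Cells of the genetically defined mec2-1 yeast strain are incubated with test compound. Inhibition of growth is calculated against vehicle-treated controls.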

Experiment [3] can be described thus: NCI Yeast Anticancer Drug Screen. Data for the sgs1 mgt1 strain (AID 161).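 Also: 0% = growth of cultures given vehicle only.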 The following applies: S. cerevisiae sgs1 mgt1 strain, hits give high values. In a few lines:
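Genetically altered yeast, compound exposure, growth inhibition relative to vehicle.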

Experiment [4] in a line: NCI Yeast Anticancer Drug Screen. Data for the cln2 rad14 strain (AID 165).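 Also: 0% = growth equal to vehicle treated cultures.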 As to conditions: S. cerevisiae cln2 rad14 strain, hits give high values. The gist of the method:
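The screen exposed genetically defined yeast (cln2 rad14) to test compounds and scored growth inhibition relative to vehicle-treated controls.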

Experiment [5] is described as follows: NCI Yeast Anticancer Drug Screen. Data for the bub3 strain (AID 167). The following applies: S. cerevisiae bub3 mutant strain, hits give high values. The gist of the method: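 In this screen, a yeast mutant lacking normal mitotic checkpoint function is challenged with compound. Relative growth versus vehicle gives the inhibition value.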
The nature of experiment [6]: NCI Yeast Anticancer Drug Screen. Data for the mlh1 rad18 strain (AID 175). As to conditions: S. cerevisiae mlh1 rad18 strain growth inhibition, hits give high values. In a few lines: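 Compound-treated yeast growth, normalised to vehicle controls. Strain bears defined DNA repair mutations.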
Setting [7] is: at 5.0 µM (retest, dose inferred, filed as 0.5).
Where [8] appears, read: at 50.0 µM (retest, dose inferred, filed as 5.0).

Compounds without any hit were thinned out: in the full panel of roughly 79,000, 15% have a hit. A number with no mark means an inactive call. The source made the active and inactive calls. Rule as the data show it: active = growth inhibition above about 70%; inactive = the rest.

Turning to `Nc1ncnc2nn(C3OC(CO)C(O)C3O)nc12` (configuration not stated), the growth inhibition was 15% in experiment [1] (setting [7]); 20% in experiment [1] (setting [8]); 29.1% in experiment [1] (at 50.0 µM); 2% in experiment [2] (setting [7]); 6% in experiment [2] (setting [8]); -26.2% in experiment [2] (at 50.0 µM). The growth inhibition is -7% in experiment [3] (setting [7]); 6% in experiment [3] (setting [8]); -22.1% in experiment [3] (at 50.0 µM); -29% in experiment [4] (setting [7]); -18% in experiment [4] (setting [8]); 33.1% in experiment [4] (at 50.0 µM). Moreover, the growth inhibition is 0% in experiment [5] (setting [7]); 1% in experiment [5] (setting [8]); -70.4% in experiment [5] (at 50.0 µM); 4% in experiment [6] (setting [7]); 0% in experiment [6] (setting [8]); -4.75% in experiment [6] (at 50.0 µM).
Regarding `COc1ccccc1C(=O)Nc1ccc(Cl)c(C(=O)OC(C)C)c1`, the growth inhibition is 16% in experiment [1] (setting [7]); 33% in experiment [1] (setting [8]); -1.8% in experiment [1] (at 50.0 µM); 7% in experiment [2] (setting [7]); 20% in experiment [2] (setting [8]); 22.2% in experiment [2] (at 50.0 µM). The growth inhibition was 14% in experiment [3] (setting [7]); -32% in experiment [3] (setting [8]); 70.8% (active) in experiment [3] (at 50.0 µM); 14% in experiment [4] (setting [7]); 38% in experiment [4] (setting [8]); 58.6% in experiment [4] (at 50.0 µM). Further, the growth inhibition was 13% in experiment [5] (setting [7]); 47% in experiment [5] (setting [8]); 73.2% (active) in experiment [5] (at 50.0 µM); 15% in experiment [6] (setting [7]); 65% in experiment [6] (setting [8]); 28.7% in experiment [6] (at 50.0 µM).
Consider `C/C(=N/NC(=S)Nc1ccc([N+](=O)[O-])cc1)c1cccc(/C(C)=N\NC(=S)Nc2ccc([N+](=O)[O-])cc2)n1`, for which the growth inhibition in experiment [1] (setting [7]) is 14%; in experiment [1] (setting [8]) it was 50%; in experiment [1] (at 50.0 µM), 19.6%; in experiment [2] (setting [7]), 5%; in experiment [2] (setting [8]), 72% (active); in experiment [2] (at 50.0 µM), 0.15%. Moreover, the growth inhibition in experiment [3] (setting [7]) was 15%; in experiment [3] (setting [8]), 87% (active); in experiment [3] (at 50.0 µM), 35.5%; in experiment [4] (setting [7]), 19%; in experiment [4] (setting [8]), 82% (active); in experiment [4] (at 50.0 µM), -7.35%. For the same molecule, the growth inhibition in experiment [5] (setting [7]) was 21%; in experiment [5] (setting [8]), 94% (active); in experiment [5] (at 50.0 µM) it was 2.45%; in experiment [6] (setting [7]), 10%; in experiment [6] (setting [8]) it was 61%; in experiment [6] (at 50.0 µM), 14.4%.
For the molecule `COC(=O)c1ccc(NCc2c(O)ccc(O)c2Br)cc1Cl`, the growth inhibition in experiment [1] (setting [7]) is 21%; in experiment [1] (setting [8]), 99% (active); in experiment [1] (at 50.0 µM) it was 89.5% (active); in experiment [2] (setting [7]), 14%; in experiment [2] (setting [8]), 99% (active); in experiment [2] (at 50.0 µM), 92.2% (active). For the same molecule, the growth inhibition is 21% in experiment [3] (setting [7]); 99% (active) in experiment [3] (setting [8]); 89.1% (active) in experiment [3] (at 50.0 µM); 25% in experiment [4] (setting [7]); 99% (active) in experiment [4] (setting [8]); 90.2% (active) in experiment [4] (at 50.0 µM). In addition, the growth inhibition is 22% in experiment [5] (setting [7]); 99% (active) in experiment [5] (setting [8]); 91.8% (active) in experiment [5] (at 50.0 µM); 25% in experiment [6] (setting [7]); 98% (active) in experiment [6] (setting [8]); 91.7% (active) in experiment [6] (at 50.0 µM).
For `CCOC(=O)N1CCN(C=S)CC1`, the growth inhibition in experiment [1] (setting [7]) is -8%; in experiment [1] (setting [8]), 6%; in experiment [1] (at 50.0 µM), 31.1%; in experiment [2] (setting [7]), 0%; in experiment [2] (setting [8]) it was -7%; in experiment [2] (at 50.0 µM), -23.3%. The growth inhibition in experiment [3] (setting [7]) is -5%; in experiment [3] (setting [8]), -17%; in experiment [3] (at 50.0 µM), 57.7%; in experiment [4] (setting [7]), 17%; in experiment [4] (setting [8]) it was 31%; in experiment [4] (at 50.0 µM), 15.8%. The growth inhibition is 8% in experiment [5] (setting [7]); 31% in experiment [5] (setting [8]); 24% in experiment [5] (at 50.0 µM); -5% in experiment [6] (setting [7]); -1% in experiment [6] (setting [8]); 38.2% in experiment [6] (at 50.0 µM).
Regarding `CCCC1CCCC1(CC(=O)c1ccccc1)C(=O)O` (configuration not stated), the growth inhibition in experiment [1] (setting [7]) was 21%; in experiment [1] (setting [8]), 52%; in experiment [1] (at 50.0 µM) it was 70.3% (active); in experiment [2] (setting [7]), 19%; in experiment [2] (setting [8]), 46%; in experiment [2] (at 50.0 µM), 64.8%. For the same molecule, the growth inhibition in experiment [3] (setting [7]) was 25%; in experiment [3] (setting [8]), 47%; in experiment [3] (at 50.0 µM), 81.7% (active); in experiment [4] (setting [7]), 24%; in experiment [4] (setting [8]), 54%; in experiment [4] (at 50.0 µM) it was 82.3% (active). The growth inhibition in experiment [5] (setting [7]) was 63%; in experiment [5] (setting [8]), 76% (active); in experiment [5] (at 50.0 µM), 90.2% (active); in experiment [6] (setting [7]) it was 47%; in experiment [6] (setting [8]), 72% (active); in experiment [6] (at 50.0 µM), 82.5% (active).
Consider `Cc1cc(O)c(O)cc1C/C=C/c1ccccc1`, for which the growth inhibition in experiment [1] (setting [7]) was -1%; in experiment [1] (setting [8]), 92% (active); in experiment [1] (at 50.0 µM), 53.2%; in experiment [2] (setting [7]), 1%; in experiment [2] (setting [8]) it was 97% (active); in experiment [2] (at 50.0 µM), 26.7%. The growth inhibition is 5% in experiment [3] (setting [7]); 97% (active) in experiment [3] (setting [8]); 51.5% in experiment [3] (at 50.0 µM); -5% in experiment [4] (setting [7]); 82% (active) in experiment [4] (setting [8]); 42.5% in experiment [4] (at 50.0 µM). Further, the growth inhibition in experiment [5] (setting [7]) was 0%; in experiment [5] (setting [8]) it was 96% (active); in experiment [5] (at 50.0 µM), 53.2%; in experiment [6] (setting [7]), -10%; in experiment [6] (setting [8]), 96% (active); in experiment [6] (at 50.0 µM), 40.6%.
In the case of `CC(C)C1=CC[C@H]2C(=C1)CC[C@@H]1[C@]2(C)CCC[C@@]1(C)C(=O)O`, the growth inhibition in experiment [1] (setting [7]) is -2%; in experiment [1] (setting [8]), 90% (active); in experiment [1] (at 50.0 µM) it was 79.3% (active); in experiment [2] (setting [7]) it was 15%; in experiment [2] (setting [8]) it was 91% (active); in experiment [2] (at 50.0 µM), 84.5% (active). Further, the growth inhibition is 9% in experiment [3] (setting [7]); 91% (active) in experiment [3] (setting [8]); 74.8% (active) in experiment [3] (at 50.0 µM); -9% in experiment [4] (setting [7]); 92% (active) in experiment [4] (setting [8]); 87% (active) in experiment [4] (at 50.0 µM). Besides, the growth inhibition in experiment [5] (setting [7]) was -6%; in experiment [5] (setting [8]), 89% (active); in experiment [5] (at 50.0 µM), 78.2% (active); in experiment [6] (setting [7]), 7%; in experiment [6] (setting [8]), 90% (active); in experiment [6] (at 50.0 µM) it was 77.1% (active).
As to `CC(=O)Oc1ccc2cc(-c3ccccc3OC(C)=O)c(=O)oc2c1`, the growth inhibition in experiment [1] (setting [7]) is 12%; in experiment [1] (setting [8]), 23%; in experiment [1] (at 50.0 µM), 48.1%; in experiment [2] (setting [7]), -11%; in experiment [2] (setting [8]) it was -15%; in experiment [2] (at 50.0 µM) it was 43.7%. The growth inhibition in experiment [3] (setting [7]) was 3%; in experiment [3] (setting [8]) it was 30%; in experiment [3] (at 50.0 µM) it was 77.2% (active); in experiment [4] (setting [7]), -6%; in experiment [4] (setting [8]) it was 31%; in experiment [4] (at 50.0 µM), 30.2%. Moreover, the growth inhibition is -15% in experiment [5] (setting [7]); 8% in experiment [5] (setting [8]); 57.8% in experiment [5] (at 50.0 µM); 12% in experiment [6] (setting [7]); 0% in experiment [6] (setting [8]); 74.5% (active) in experiment [6] (at 50.0 µM).

Values taken from PubChem BioAssay (NCI).
